A selection: hits, their analogues and other compounds. The true share with any hit is near 1.7%.
ALOX12 inh: Primary qHTS assay for inhibitors of human arachidonate 12S-lipoxygenase (ALOX12): Round 2; purified 12hLO, xylenol orange hydroperoxide absorbance; Potency, µM (doses to about 108 µM), for inactives: at the top dose activity change, negative = inhibition, most hits filed as inhibitors; hit rate 1.1% among 580,000; AID 1671190, 2021; also: % is scaled to controls: 0 for no effect and ±100 for the full control effect
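Hydroperoxide product was detected by ferrous iron/xylenol orange as the 573 to 405 nm absorbance ratio. Arachidonic acid at 40 uM (final) was turned over for 30 min at room temperature by 150 nM human 12hLO, pH 7.0 Hepes buffer, after 15 min compound preincubation.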
TrxR1 substrate: qHTS Assay for Substrates of Mammalian Selenoprotein Thioredoxin Reductase 1 (TrxR1): qHTS. Thioredoxin reductase 1, cytoplasmic (Rattus norvegicus), O89049. purified TrxR1 substrate turnover, NADPH consumption readout. Potency, µM (titrated, usually from 114 µM), for inactives: at the top dose activity change, negative = substrate turnover. hit rate 0.01% among 390,000. AID 588456, 2011; also: % is scaled to controls: 0 for no effect and ±100 for the full control effect; nearly all actives have a fitted effect of over 50% in size
Target sequence (O89049 whole entry, looked up): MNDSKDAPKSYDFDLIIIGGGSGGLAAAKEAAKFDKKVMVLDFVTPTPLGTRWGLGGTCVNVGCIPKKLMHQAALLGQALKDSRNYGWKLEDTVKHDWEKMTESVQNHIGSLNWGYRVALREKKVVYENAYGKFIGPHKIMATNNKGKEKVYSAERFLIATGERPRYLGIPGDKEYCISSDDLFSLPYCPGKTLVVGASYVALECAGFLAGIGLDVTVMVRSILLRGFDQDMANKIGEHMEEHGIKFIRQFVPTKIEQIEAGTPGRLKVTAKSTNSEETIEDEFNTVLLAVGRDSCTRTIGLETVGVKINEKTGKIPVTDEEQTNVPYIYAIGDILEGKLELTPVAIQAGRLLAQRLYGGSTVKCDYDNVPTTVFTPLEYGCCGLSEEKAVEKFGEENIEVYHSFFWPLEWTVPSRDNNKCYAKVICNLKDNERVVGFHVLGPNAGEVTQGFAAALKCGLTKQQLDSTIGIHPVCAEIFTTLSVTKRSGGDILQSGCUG
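Rat TrxR1, dispensed at 90 nM, was prereduced with 400 uM NADPH (final) for 5 min at ~22 deg C, then incubated with compound 15 min before 400 uM selenite. A first-read NADPH fluorescence drop versus no-compound background flagged substrates.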
IDH1 R132H inh: qHTS for Inhibitors of mutant isocitrate dehydrogenase 1 (IDH1): qHTS. Isocitrate dehydrogenase [NADP] cytoplasmic (Homo sapiens), O75874. IDH1-R132H enzyme, NADPH consumption, diaphorase/resazurin fluorescence. hit rate 0.093% among 390,000. Potency, µM (top dose mostly 76.6 µM), for inactives: at the highest dose activity change, negative = inhibition, usual class: inhibitors; also: % is scaled to controls: 0 for no effect and ±100 for the full control effect; nearly all actives have a fitted effect of over 65% in size
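IDH1-R132H (0.5 ug/mL) preincubated 30 min with compound, then NADPH (0.016 mM) and alpha-KG (2 mM) added; 80 min at RT, pH 7.5. Remaining NADPH coupled via diaphorase/resazurin to fluorescence (540/590 nm); concentration-response curves normalized to no-enzyme control.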
GRP78 ERSR act: qHTS for Inducers of the Endoplasmic Reticulum Stress Response (ERSR) in Human Glioma: qHTS. hit rate 0.02% among 420,000. U87-MG GRP78 promoter luciferase reporter, 16 h. AID 602332, 2012. Potency, µM, inactives show at the top dose activation, usual class: activators; also: series mostly up to about 76 µM; % of control where 0% means no effect; nearly all actives have a fitted effect of over 35% in size
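ERSR induction read as luciferase luminescence (Bright-Glo, 10 min at room temperature) in stably transfected human U87-MG glioma cells exposed to compounds for 16 h, using GRP78 as sensor.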
rTrxR1 inhibitor: qHTS Assay for Inhibitors of Mammalian Selenoprotein Thioredoxin Reductase 1 (TrxR1): qHTS; hit rate 1% among 390,000; Potency, µM (top dose mostly 114 µM), for the others: top-dose activity change, negative = inhibition, hits mostly inhibitors; AID 588453, 2011; recombinant rTrxR1, NADPH fluorescence consumption, selenite substrate; also: % is scaled to controls: 0 for no effect and ±100 for the full control effect; nearly all actives have a fitted effect of over 65% in size
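Rat TrxR1 (90 nM in the dispensed reagent) was pre-reduced with 400 uM NADPH for 5 min at room temperature, then incubated with compound for 15 min. After 400 uM selenite was added, NADPH fluorescence (Ex 340/Em 450 nm) was followed for 8 min.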
Anesthetic bind: qHTS Assay for Identification of Novel General Anesthetics; Ferritin light chain (Equus caballus), P02791; apoferritin/1-aminoanthracene competitive binding, fluorescence; Potency, µM (highest dose often 77.5 µM), without a hit: at the highest dose activity change, negative = displacement, usual class: inhibitors; hit rate 0.074% among 350,000; AID 485281, 2010; also: % is scaled to controls: 0 for no effect and ±100 for the full control effect; nearly all actives have a fitted effect of over 20% in size
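Apoferritin-based anesthetic binding model; compound displacement of fluorescent 1-AMA measured as endpoint fluorescence after 10 minutes at room temperature, scaled to free-ligand and complex controls.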
* = called active by the depositor; ? = inconclusive; nt = no result shown; [ ] = dose if it differs, or a comment. Calls follow the shape of the dose curve; as a rule, active = well fitted curve in the direction sought with a large enough effect; inconclusive = small, poorly fitted or top-dose-only effect, or another doubt; inactive = no such curve, though single readings can be large; an effect the other way counts as inactive or inconclusive. Potency is read from the fitted curve at half-maximal effect.

SMILES	ALOX12 inh	TrxR1 substrate	IDH1 R132H inh	GRP78 ERSR act	rTrxR1 inhibitor	Anesthetic bind
CCOC(=O)c1c(N)c2cc([N+](=O)[O-])ccc2n1C	62%	-10%	0%	-2%	8%	0%
COCCSc1ccccc1C(=O)Nc1nccs1	14µM*	10%	4%	-3%	21%	-11%
Cc1nc2c(=O)n(C)c(=O)n(C)c2nc1Cl	-4%	60%[57.1 µM]	3%	-13%	2µM*	-6%
Cc1ccc(S(=O)(=O)Nc2ccc3[nH]c(=O)sc3c2)cc1C	?	3%[57.1 µM]	-8%	-1%	25%[57.1 µM]	-9%
CC(C)c1ccc(O)c(NC(=S)NC(=O)c2ccc3c(c2)OCO3)c1	13µM*	-5%	7%	4%	18%	?
COc1ccccc1NCC(=O)c1ccc(Cl)cc1	?	5%[57.1 µM]	46µM*	2%	14%[57.1 µM]	?
OC[C@@H]1O[C@@H](O)[C@H](O)[C@H](O)[C@@H]1O	nt	nt	nt	-3%	nt	0%
CNc1nc2cnc(Nc3ccccn3)cc2n1-c1cc(OC)c(OC)c(OC)c1	10%	nt	nt	nt	nt	nt
O=[N+]([O-])c1ccccc1-c1ccc(C(=S)N2CCCCC2)o1	0%	-1%[57.1 µM]	3%	4%	-1%[57.1 µM]	?
N#Cc1cc([N+](=O)[O-])ccc1NC(=O)COC(=O)CCC1CCCCC1	7%	nt	nt	nt	nt	32µM*
Cc1ccc(CN2CCN(C(=O)c3cccc4ccccc34)CC2)cc1	1.3µM*	-5%	5%	-5%	8%	-20%
Cc1ccccc1CS(=O)Cc1cccc(F)c1 (centres undefined)	24%	nt	nt	nt	nt	nt
Cc1cc(C)n(CC(=O)N2CCOCC(CO)C2)c(=O)n1 (centres undefined)	16%	nt	nt	nt	nt	nt
CCc1ccc(C(C)NC(=S)NCc2ccc(F)cc2)cc1 (centres undefined)	45µM*	-3%	-14%	-4%	8%	?
O=C(O)c1ccc(/C=N/n2cc(-c3ccccc3)[nH]c2=S)cc1	45µM*	2%	3%	4%	-9%	1%
COc1ccc(NC(=O)c2ccc3c(c2)NC(C)(CNc2ccccc2)CO3)cc1OC (centres undefined)	-5%[176 µM]	nt	nt	nt	nt	nt
CNc1ncncc1-c1ccc(C(=O)N(C)C)cc1	32µM*	nt	nt	0%	nt	-8%
CCSc1n[nH]c(=S)s1	45µM*	-4%	6%	-4%	?	-4%
COc1ccc2c3c(n(C)c2c1)[C@H](CO)N(C(=O)Cc1ccccc1)CC31CCN(C(=O)Cc2ccccc2)CC1	-17%	nt	nt	nt	nt	nt
CC1=NS(=O)(=O)c2cc(C(=O)Nc3ccc(C)cc3C)ccc2N1CC(C)C	-2%	nt	nt	nt	nt	nt
COc1cccc(N2CCN(C(=O)CN3C(=O)COc4ccc(S(=O)(=O)N5CCC(C)CC5)cc43)CC2)c1	-5%	-2%	2%	-3%	5%	?
Cc1cc(C)c2[nH]c(=O)c(C(c3nnnn3CC3CCCO3)N3CCC(C)CC3)cc2c1 (centres undefined)	?	7%[57.1 µM]	1%	-2%	20µM*	?
Cc1ccc(S(=O)(=O)SC/C=C/CSS(=O)(=O)c2ccc(C)cc2)cc1	0.71µM*	-17%	7%	-7%	-25%	nt

Assay outcomes deposited in PubChem BioAssay by National Center for Advancing Translational Sciences (NCATS).
